According to PubChem BioAssay (NCATS):
Inconclusive results are not listed. A call without a number means that no potency is given here. Values without a mark were called inactive. The source made the active and inactive calls. Calls come from the whole dose curve; as a rule, active = well fitted cell-killing curve with a large enough effect; inconclusive = small, poorly fitted or top-dose-only effect, or effect the other way; inactive = flat fitted curve, though single readings scatter.

System: Hek293T
Test: Primary qHTS to identify gynecologic anti-cancer compounds using libraries of approved drugs and bioactive compounds (AID 1345084); note: nearly all actives have a fitted effect of over 55% in size
Conditions: Gynecologic cancer cell panel viability, ATPlite luminescence, 48 h, control line for the selectivity index; series mostly up to 57.5 µM
Procedure, shortened: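 48 h compound exposure at 37 C, 5% CO2; five-point qHTS. ATPlite luminescence readout of cell ATP.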

Structure (SMILES)	Potency	activity change, negative = cytotoxicity
COc1c(OC2OC(CO)C(O)C(O)C2O)ccc(O)c1C(=O)OCc1ccccc1O[C@@H]1O[C@H](CO)[C@@H](O)[C@H](O)[C@H]1O (stereo not given in full)	inactive	
CC1CCC2(C(=O)OC3OC(CO)C(O)C(O)C3O)CCC3(C)C(=CCC4C5(C)CC(O)C(O)C(C)(C(=O)O)C5CCC43C)C2C1(C)O (stereo not given)	inactive	
CC(=O)O[C@@H]1[C@H]2[C@@H](OC(=O)c3ccccc3)[C@@H](C)C[C@]2(O)[C@H](OC(C)=O)[C@@]2(C)[C@@H]3CC(C)(C)C(=O)[C@]3(OC(C)=O)C[C@@]12C	inactive	
Cc1[nH]cnc1C1CCN(c2nc3cccc4c3n2CCC4=O)CC1	inactive	
CN1CC[C@@H](NC(=O)Nc2ccc(C#N)cc2)C[C@@H]1c1nc2ccccc2[nH]1	inactive	
CC1=C2C(=O)O[C@@H](c3ccoc3)[C@]2(C)CCC1	inactive	
COc1ncc(-c2ccc3c(Nc4cc(Oc5cc(F)cc(F)c5)cc(C(=O)O)c4)c(S(=O)(=O)NC4CC4)cnc3c2)c(OC)n1	inactive	
C=C1CCC(OC(C)=O)C2(C)CC3(O)OC(=O)C(C)=C3CC12 (stereo not given)	inactive	
C=C1CC[C@H]2[C@@](C)(CCC[C@@]2(C)C(=O)O)[C@@H]1CCC(C)CCO (stereo not given in full)	inactive	
CC1CCC2(C(=O)OC3OC(CO)C(O)C(O)C3O)CCC3(C(=O)O)C(=CCC4C5(C)CCC(OC6OC(C)C(O)C(O)C6O)C(C)(C)C5CCC43C)C2C1C (stereo not given)	inactive	
CCC(C)/C=C(C)/C=C/C1=CC2=C(Cl)C(=O)C(C)(OC(C)=O)C(=O)C2=CN1C1CCCCN(C(CCC(N)=O)C(=O)O)C1=O (stereo not given)	inactive	
CC(c1c[nH]c2ccccc12)C(O)C(=O)O (stereo not given)	inactive	
CC(C)C(=O)c1cn(CC(=O)COc2ccc(Oc3ccccc3)cc2)c2ccc(C(=O)O)cc12	inactive	
CC1=C(C)C(=O)OC(C(C)(O)C2CCC3C4CC=C5CC(OC6OC(COC7OC(CO)C(O)C(O)C7O)C(O)C(O)C6O)CC(O)C5(C)C4CCC32C)C1 (stereo not given)	inactive	
CC(=O)OC[C@@]12[C@H](O)C[C@]3(C)C(=CCC4[C@@]5(C)CC[C@H](O[C@@H]6O[C@H](C(=O)O)[C@@H](O[C@@H]7O[C@H](CO)[C@@H](O)[C@H](O)[C@H]7O)[C@H](O)[C@H]6O[C@@H]6O[C@H](CO)[C@@H](O)[C@H](O)[C@H]6O)[C@](C)(CO)C5CC[C@]43C)[C@@H]1CC(C)(C)[C@@H](OC(C)=O)[C@@H]2O (stereo not given in full)		0.0542% [at 11.6 µM]
CC12CCC3c4ccc(O)cc4CCC3C1CCC2OC1OC(C(=O)O)C(O)C(O)C1O (stereo not given)	inactive	
COc1ccccc1-n1c(SCC(=O)Nc2nc3ccc(C)cc3s2)nc2c(c1=O)SCC2	inactive	
CC1(C)CC[C@]2(C(=O)O[C@@H]3O[C@H](CO)[C@@H](O)[C@H](O)[C@H]3O)CC[C@]3(C)C(=CCC4[C@@]5(C)C[C@@H](O)[C@H](O)[C@@](C)(CO)C5CC[C@]43C)C2C1 (stereo not given in full)	inactive	
C=CC1(C)C=C2C(=O)CC3C(C)(C)CCCC3(C(=O)O)C2(O)CC1 (stereo not given)	inactive	
O=C(O)c1n[nH]c2c1C[C@H]1C[C@@H]21	inactive	

Structure (SMILES)	Potency	activity change, negative = cytotoxicity
COC(=O)C1=COC(O[C@@H]2O[C@H](CO)[C@@H](O)[C@H](O)[C@H]2O)/C(=C\COC(=O)c2ccc(OC3OC(CO)C(O)C(O)C3O)c(OC)c2)C1CC(=O)OCCc1ccc(O)cc1 (stereo not given in full)		17.6% [at 11.6 µM]
CC(=O)OC[C@@]12[C@@H](OC(C)=O)C[C@@H](C)[C@](C)([C@@H]3C[C@H]4C=CO[C@H]4O3)[C@H]1CCC[C@]21CO1	inactive	
C=CC1(C)CC(OC(=O)C(=C)C(O)COC(C)=O)C(C(=C)C(=O)OC)C(O)C1C(=C)CO (stereo not given)	inactive	
CC(=C/C(=O)O)/C=C/[C@]1(O)[C@@]2(C)CO[C@]1(C)C[C@H](O[C@@H]1O[C@H](CO)[C@@H](O)[C@H](O)[C@H]1O)C2	inactive	
CC1CCC2(C)C(CC(O)C(O)C23CO3)C1(C)CCC1=CC(=O)OC1O (stereo not given)	inactive	
CC1CCC2(NC1)OC1C(=O)C3C4CCC5CC(O[C@@H]6O[C@H](CO)[C@@H](O)[C@H](O)[C@H]6O[C@@H]6O[C@@H](C)[C@H](O)[C@@H](O)[C@H]6O)CCC5(C)C4CCC3(C)C1C2C (stereo not given in full)	inactive	
Cc1nn(C)c(COc2ccc(N3CCN(S(=O)(=O)N(C)C)CC3)cc2)c1-c1cccc2c(CCCOc3cccc4ccccc34)c(C(=O)O)n(CCN3CCOCC3)c12	inactive	
C=C(C)[C@@H](C)[C@H]1O[C@]23C[C@]4(CO2)C(CCC2[C@@]5(C)CC[C@H](O[C@@H]6OC[C@H](O)[C@H](O[C@@H]7O[C@H](CO)[C@@H](O)[C@H](O)[C@H]7O)[C@H]6O[C@@H]6O[C@@H](CO)[C@H](O)[C@H]6O)C(C)(C)C5CC[C@]24C)C3[C@@](C)(O)[C@@H]1OC(C)=O (stereo not given in full)		-2.35% [at 11.6 µM]
CCCCN(CCCC)C(=O)CN1C[C@H](c2ccc3c(c2)OCO3)[C@@H](C(=O)O)[C@@H]1c1ccc(OC)cc1	inactive	
COc1c(C)c(OCC=C(C)C)cc2c1C(=O)NC2=O	inactive	
COC(=O)C1=CO[C@@H](O[C@@H]2O[C@H](CO)[C@@H](O)[C@H](O)[C@H]2O)[C@@H]2[C@@H](C(=O)OC)[C@@H](O)C(O)[C@H]12 (stereo not given in full)	inactive	
C=C(C(=O)O)C1CCC(C)C2CCC(=O)OC2(C)C1 (stereo not given)	inactive	
COc1cc(/C=C/C(=O)O[C@H]2[C@H](OC(=O)/C=C/c3cc(OC)c(O)c(OC)c3)O[C@H](CO[C@@H]3O[C@H](CO)[C@@H](O)[C@H](O)[C@H]3O)[C@@H](O)[C@@H]2O)ccc1O	inactive	
COc1c(C)c2c(c(O)c1C/C=C(\C)CC/C=C(\C)CCC(=O)O)C(=O)OC2	inactive	
C=C1[C@H]2CC[C@]3(O)[C@@](CC[C@@H]4[C@](C)(C(=O)O)CCC[C@]43C)(C2)[C@H]1OC(=O)/C(C)=C\C	inactive	
CC(=O)O[C@H]1[C@H](Oc2ccccc2COC(=O)C2(O)C=CCCC2=O)O[C@H](CO)[C@@H](O)[C@@H]1O (stereo not given in full)	inactive	
OCC1=CC[C@@H]2C=CO[C@@H](O[C@@H]3O[C@H](CO)[C@@H](O)[C@H](O)[C@H]3O)[C@H]12	inactive	
CC[C@H]1OC(=O)C[C@@H](O)[C@H](C)[C@@H](O[C@@H]2O[C@H](C)[C@@H](O)[C@H](N(C)C)[C@H]2O)[C@@H](CCN2C[C@H](C)C[C@H](C)C2)C[C@@H](C)C(=O)/C=C/C(C)=C/[C@@H]1CO[C@@H]1O[C@H](C)[C@@H](O)[C@@H](OC)[C@H]1OC	inactive	
COc1cc(C2Oc3c(OC)cc(/C=C/C(=O)OC[C@H]4O[C@@H](OC(C)(C)C(=O)O)[C@H](O)[C@@H](O)[C@@H]4O)cc3C2CO)ccc1O (stereo not given in full)	inactive	
CC(=O)OCCC(C)CCC1C(C)(O)CCC2C(C)(C)CCCC21C (stereo not given)	inactive	
